pCIP destab: p/CIP-EGFP fusion destabilizers, primary screen, fluorescence, F442A cells | Q05BA5 | 16 h | decrease of EGFP signal, % at 10 µM | 290,000 compounds, 0.01% hits | AID 1984, 2009;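 active means EGFP signal decrease of at least 30% at 10 µM or well 3 SD below plate mean, unless failing retest; inactive means the rest, including hits failing retest or dose response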
Target sequence (Q05BA5 1-1403): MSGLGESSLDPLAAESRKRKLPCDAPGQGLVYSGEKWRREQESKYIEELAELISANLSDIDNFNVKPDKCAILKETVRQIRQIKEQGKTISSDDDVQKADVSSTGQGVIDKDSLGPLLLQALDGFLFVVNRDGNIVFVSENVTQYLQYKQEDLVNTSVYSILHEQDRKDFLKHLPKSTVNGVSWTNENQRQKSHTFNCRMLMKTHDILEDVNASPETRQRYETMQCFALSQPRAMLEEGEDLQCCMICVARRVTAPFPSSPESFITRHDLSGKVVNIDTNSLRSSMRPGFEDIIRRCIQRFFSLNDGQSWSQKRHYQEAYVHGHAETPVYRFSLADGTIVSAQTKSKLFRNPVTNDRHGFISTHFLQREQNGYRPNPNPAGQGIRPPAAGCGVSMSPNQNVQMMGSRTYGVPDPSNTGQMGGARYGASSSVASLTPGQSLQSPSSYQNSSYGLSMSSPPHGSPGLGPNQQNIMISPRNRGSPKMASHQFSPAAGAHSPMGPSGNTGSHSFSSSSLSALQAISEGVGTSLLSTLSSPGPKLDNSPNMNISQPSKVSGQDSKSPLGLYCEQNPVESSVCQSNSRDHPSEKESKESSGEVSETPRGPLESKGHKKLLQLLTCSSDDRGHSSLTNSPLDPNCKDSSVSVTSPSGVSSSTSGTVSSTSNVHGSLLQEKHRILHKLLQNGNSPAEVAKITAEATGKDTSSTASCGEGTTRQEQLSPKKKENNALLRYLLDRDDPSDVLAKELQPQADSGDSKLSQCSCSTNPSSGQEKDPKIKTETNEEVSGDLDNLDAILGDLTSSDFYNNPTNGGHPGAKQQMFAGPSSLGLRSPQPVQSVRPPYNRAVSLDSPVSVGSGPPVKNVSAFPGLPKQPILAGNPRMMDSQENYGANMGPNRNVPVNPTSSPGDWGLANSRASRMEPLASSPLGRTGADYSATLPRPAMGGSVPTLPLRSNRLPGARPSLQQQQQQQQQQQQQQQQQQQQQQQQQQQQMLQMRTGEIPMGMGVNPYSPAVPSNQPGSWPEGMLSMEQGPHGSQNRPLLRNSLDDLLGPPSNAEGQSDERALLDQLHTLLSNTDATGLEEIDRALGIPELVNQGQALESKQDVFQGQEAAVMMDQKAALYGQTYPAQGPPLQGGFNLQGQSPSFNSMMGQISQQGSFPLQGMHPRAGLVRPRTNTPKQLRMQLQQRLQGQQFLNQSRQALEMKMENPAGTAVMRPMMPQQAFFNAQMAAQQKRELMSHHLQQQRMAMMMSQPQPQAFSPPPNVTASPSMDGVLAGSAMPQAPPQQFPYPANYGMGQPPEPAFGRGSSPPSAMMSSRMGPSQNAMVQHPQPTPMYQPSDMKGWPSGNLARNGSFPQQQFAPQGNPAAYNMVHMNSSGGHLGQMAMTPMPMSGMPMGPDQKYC
MPTP inh: mitochondrial permeability transition pore inhibitors, primary screen, biochemical, isolated mouse mitochondria, absorbance. Ca2+ swelling absorbance, 30 min. inhibition, % at 10 µM. 360,000 compounds, 1.4% hits. AID 602449, 2012;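 active means inhibition of 50% or more, scaled per plate between neutral and stimulator controls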
beta cell repl: inducers of MIN6 beta-cell proliferation, primary screen, ATP luminescence, uHTS; proliferation, % at 10 µM; MIN6 cells proliferation, ATPlite luminescence, 48 h; cells starved in 0.2% serum; 100% = growth in 10% serum; 330,000 compounds, 0.29% hits;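 active means compounds whose signal lies at least 3.5 SD above the mean of all wells on their plate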
NR3A LBD binder: binders of NR3A ligand-binding domain, primary screen, biophysical, differential scanning fluorimetry, uHTS; Glutamate receptor ionotropic, NMDA 3A (GRIN3A) ligand-binding domain; AID 1259313, 2017; NR3A LBD differential scanning fluorimetry, Tm shift; 0% = protein alone, 100% = glycine-bound protein; 340,000 compounds, 2.5% hits; Tm shift relative to glycine control, % at 25 µM;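 active means melting temperature shift of at least 10% of the positive control shift, at one fixed dose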
FAS-TE inh: FAS thioesterase domain inhibitors, primary screen, biochemical, fluorescence intensity, uHTS. AID 602261, 2012. Fatty acid synthase (Homo sapiens), P49327. 360,000 compounds, 0.67% hits. inhibition, % at 15 µM. recombinant FAS-TE, OMFH fluorogenic substrate, fluorescence endpoint;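 active means compounds whose normalised, plate-corrected inhibition of enzyme fluorescence in the single-dose primary screen is 50% or more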
Numbers stand for hits; 0 = inactive; - = not tested or not shown. Shown are actives, neighbours in structure and some others; about 4.1% of the full set was active somewhere.

SMILES | pCIP destab | MPTP inh | beta cell repl | NR3A LBD binder | FAS-TE inh
Nc1[nH]c(C(=O)c2ccccc2)c(-c2c(F)cccc2F)c1C(=O)c1ccc(Cl)c(Cl)c1 | - | 0 | - | - | 0
Cc1cccc(-c2cnc(C(O)c3ccc(F)c(C)c3)[nH]2)c1 (stereo not given) | - | 0 | - | - | 0
O=C(O)c1ccccc1OC(=O)C12CC3CC(CC(C3)C1)C2 | 0 | 0 | 0 | 0 | 0
CS(=O)(=O)c1ccc2nc(NC(=O)c3ccc(NS(=O)(=O)c4cccc([N+](=O)[O-])c4)cc3)sc2c1 | 0 | 0 | 0 | 15.9 | 0
COc1ccccc1C(=O)/C=C/c1ccc(N2CCCCC2)c([N+](=O)[O-])c1 | 0 | 0 | 0 | 0 | 0
O=C(CCC(NC(=O)OCc1ccccc1)C(=O)OCc1ccccc1)NCC(=O)OCc1ccccc1 (stereo not given) | 0 | 0 | 0 | 12 | 0
O=C(/C=C/c1ccc(Br)cc1)c1ccc(NC(=O)c2ccco2)cc1 | 0 | 0 | 0 | 24 | 0
CC(NC(=S)Nc1ccccc1OC(F)F)C(C)(C)C (stereo not given) | 0 | 0 | 0 | 0 | 0
Cc1ccc(NC(=O)CCC(=O)N/N=C/c2cc([N+](=O)[O-])ccc2O)cc1 | 0 | 0 | 0 | 0 | 0
Nc1ncnc2c1ncn2[C@@H]1O[C@H](C(=O)NCCCN2CCCC2=O)[C@@H](O)[C@H]1O | - | 0 | - | - | 0
O=C(Nc1ccc(C(F)(F)F)cc1-c1ccccc1)c1ccccc1 | 0 | 0 | 0 | 0 | 0
C=CCOc1ccc(/C=C2\C(=N)N3N=C(S(=O)(=O)CC)SC3=NC2=O)cc1OC | 0 | 0 | 0 | 11 | 0
CC1=C(C(=O)N(C)C)CC(CC(=O)NCc2cccc3ccccc23)C(=O)N1Cc1ccc(F)cc1 (stereo not given) | - | 0 | - | - | 0
COc1ccc(Br)c(C(=O)OCC(=O)NC2CCCCCC2)c1 | - | 0 | 0 | 0 | 0
COc1ccccc1CNc1nc(Nc2cccc(-c3cnco3)c2)c2sccc2n1 | - | 0 | - | - | 0
Cc1cc(NC(=O)CSc2nnc(CNC(=O)c3cccc(C(F)(F)F)c3)o2)no1 | 0 | 0 | 0 | 0 | 0
O=C(N/N=C/c1c[nH]c2ccccc12)C1CC1c1ccccc1 (stereo not given) | 0 | 0 | 0 | 10 | 0
O=C(N/N=C/c1c[nH]c2ccccc12)c1cc(-c2ccc3ccccc3c2)n[nH]1 | 0 | 0 | 0 | 41 | 0
Cc1cccnc1Nc1nc(-c2ccc(O)cc2)cs1 | 0 | 0 | 0 | 30 | 0
CCOc1cc(/C=C2\C(=O)N(c3nc(-c4ccc(Br)cc4)cs3)N=C2c2ccccc2)ccc1O | 0 | 0 | 0 | 16 | 0
Cc1cc(C)cc(N2C(=O)C=CC2=O)c1 | - | 0 | - | 0 | 0
CCN(CC(=O)Nc1c(F)cccc1F)C(=O)/C=C/c1ccc2ccccc2n1 | - | 0 | 0 | 0 | 0
CCO/C(C)=N/Oc1cc(OC)cc(OC)c1 | - | 0 | - | - | 0
Nc1ccc(C(=O)OCc2nc3c(ccc4ccccc43)[nH]2)cc1 | 0 | 0 | 0 | 27 | 0
O=C(CSc1nc(-c2ccccc2)nc2c1Cc1ccccc1O2)Nc1ccc(C(=O)O)cc1 | 0 | 0 | - | 32 | 0
SMILES | pCIP destab | MPTP inh | beta cell repl | NR3A LBD binder | FAS-TE inh
COc1ccc(-n2ccc(-c3nn(-c4cccc(C(F)(F)F)c4)ccc3=O)n2)cc1 | 0 | 0 | 0 | 0 | 0
Cc1[nH]n(-c2ccccc2)c(=O)c1C=Nc1cccc(F)c1 | 0 | 0 | 0 | 0 | 0
O=C(Nc1ccccc1)Nc1nc(-c2ccc(F)c(F)c2)cs1 | 0 | 0 | 0 | 28 | 0
COc1ccccc1N(CC(=O)Nc1cccc(C(F)(F)F)c1)S(C)(=O)=O | 0 | 0 | 0 | 0 | 0
C/C=C/c1cccc(-c2nc(C(=O)NC3Cc4ccccc4C3)cc3c2[C@@H](CCO)N(C(C)=O)C3)c1 | - | 0 | - | - | 0
C=CCn1c(N)c(C(=O)Nc2ccc(C)c(C)c2)c2nc3ccccc3nc21 | 0 | 0 | 0 | 24 | 0
C/C(=N\Nc1ncc(Cl)cc1Cl)c1ccc2c(c1)OCO2 | 0 | 0 | 0 | 0 | 0
O=C(Nc1ccc2oc(-c3ccc4ccccc4c3)nc2c1)c1ccc2c(c1)OCCO2 | 0 | 0 | 0 | 10 | 0
COc1ccc(/C=C/C(=O)NCC(=O)N/N=C(/C)c2ccco2)cc1 | 0 | 0 | 0 | 14 | 0
O=C(Nc1cccc(Br)c1)c1ccn[nH]1 | 0 | 0 | 0 | 27 | 0
CC(C)COc1ccc(C(=O)N/C(=C\c2cccc([N+](=O)[O-])c2)C(=O)OC(C)C)cc1 | 0 | 0 | 0 | 0 | 0
Cc1nnc(SCC(=O)Nc2ccccc2NC(=O)CSc2nnc(C)s2)s1 | 0 | 0 | 0 | 0 | 0
Cc1ccc(NC(=O)Nc2nnc(Cc3ccc([N+](=O)[O-])cc3)s2)cc1 | 0 | 0 | 0 | 22 | 0
CCOC(=O)c1cccc(N2C(=O)Nc3ccccc3N2O)c1 | 0 | 0 | 0 | 18.0 | 0
COc1ccc(OCCCC(=O)Nc2ccc(S(=O)(=O)N3CCOCC3)cc2)cc1 | - | 0 | 0 | 11.0 | 0
Cc1nonc1CN(C)C(=O)CC1C(=O)NCCN1Cc1ccccc1F (stereo not given) | 0 | 0 | 0 | 11 | 0
CCOC(=O)c1[nH]c2ccc(OC)cc2c1NC(=S)N1CCN(c2ccccc2)CC1 | 0 | 0 | 0 | 0 | 0
c1ccc2sc(-n3cc(C4CCCCC4)nn3)nc2c1 | - | 0 | - | - | 0
C[C@@H](NC(=O)[C@@H]1CCCN1C(=O)[C@@H]1CCCN1)c1ccccc1 | - | 0 | - | - | 0
CC(=O)Nc1cc2c(cc1C(C)=O)OCCO2 | 0 | 0 | 0 | 13 | 0
COC(=O)[C@]12CCCCC=C1N(CCc1ccc(OC)c(OC)c1)C(=O)[C@H](CC(=O)N1CCN(C(=O)c3ccco3)CC1)C2 | - | 0 | - | - | -
O=C(Nc1ccc(-c2nc3cc(NC(=O)c4cccs4)ccc3o2)cc1)c1cccs1 | 0 | 0 | 0 | 57 | 0
O=C(Nc1ccc(NC(=O)c2cccs2)cn1)c1ccccc1 | 0 | 0 | 0 | 14 | 0
COc1ccccc1Nc1nc(-c2ccc3c(c2)NC(=O)CO3)cs1 | 0 | 0 | 0 | 32 | 0
COc1ccc(-c2cc(=O)c3c(O)c(OC)c(O)cc3o2)cc1 | 0 | 0 | 0 | 12 | 0
O=C(Nc1ccccn1)c1ccc(Br)c(S(=O)(=O)N2CCCCC2)c1 | 0 | 0 | 0 | 13 | 0
N#C/C(=C\c1ccc(OCc2ccccc2)cc1)C(N)=O | 0 | 0 | 0 | 12 | 0
Cc1ccc2[nH]c(C(=O)N/N=C/c3ccccc3O)c(C)c2c1 | 0 | 0 | 0 | 19 | 0
Cc1ccc2cc(/C=N/Nc3nc4ccccc4[nH]3)c(Cl)nc2c1 | 0 | 0 | - | 12 | 0

Assay outcomes (PubChem)
